High-throughput results: PubChem BioAssay, National Center for Advancing Translational Sciences (NCATS)
DT40 TDP1 CPT = growth inhibition of DT40 Tdp1-/-;hTDP1 cells with camptothecin (screen for TDP1 inhibitors). chicken DT40 Tdp1-/-;hTDP1 cells + 20 nM CPT, ATP luminescence, 48 h. Potency, µM (doses to about 46.2 µM), for inactives: top-dose activity change, negative = growth inhibition, most hits filed as inhibitors. actives 12% (n = 420,000). AID 686979; note: potency is the fitted concentration of half-maximal effect; nearly all actives have a fitted effect of over 55% in size
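Cell growth measured by CellTiter-Glo luminescence after a minimum 48 h, 37 C compound exposure with 20 nM CPT in Tdp1-knockout DT40 cells stably expressing hTDP1, seeded 400/well; qHTS titration format.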
IL-1B inflam inh = inflammasome signaling inhibition, IL-1 beta readout; THP-1 LPS/ATP IL-1B secretion, AlphaLISA, 16 h; active compounds read low; activity change, % at 57.5 µM; actives 4.7% (n = 360,000); in the data active = activity change below about -50%; inconclusive = mostly about -30% to -49%
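THP-1 cells pretreated 1 hr with compounds (up to 57.5 uM final), then stimulated with LPS (250 ng/mL final) plus ATP (1.25 mM final); secreted IL-1B measured by AlphaLISA after 16 hr, decreased signal indicating inhibition.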
TDP1 cell noCPT = qHTS for Inhibitors of human tyrosyl-DNA phosphodiesterase 1 (TDP1): qHTS in cells in absence of CPT; AID 686978, 2013; Potency, µM (highest dose often 46.2 µM), without a hit: top-dose activity change, negative = growth inhibition, hits mostly inhibitors; DT40 Tdp1-/- hTDP1 cells, no CPT, ATP luminescence, 48 h; actives 15% (n = 420,000); note: potency is the fitted concentration of half-maximal effect; nearly all actives have a fitted effect of over 55% in size
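Growth of hTDP1-complemented DT40 Tdp1-knockout cells is measured by ATP luminescence after at least 48 hr compound exposure at 37 °C, with DMSO substituting for the 20 nM CPT used in the parallel screen.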
HT1080NT lethal = kills 2HG-producing HT-1080-NT fibrosarcoma cells | HT-1080-NT fibrosarcoma viability, CellTiter-Glo ATP luminescence, 48 h | Potency, µM (highest dose often 46.1 µM), for the others: at the top dose activity, negative = less viability, actives largely listed as cytotoxic | actives 1.6% (n = 360,000);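 note: NT is the 2HG producing partner of a matched IDH1 knockdown line; potency is the fitted concentration of half-maximal effect; 0% = DMSO-treated cells and -100% = media-only wells without cells; nearly all actives have a fitted effect of over 55% in size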
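Luminescent CellTiter-Glo readout after 48 hours of compound exposure at 37 degrees C defined viability of HT-1080-NT cells. Activity was normalized to DMSO wells and cell-free media wells; concentration-response curves were fitted and assigned curve classes.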
HT1080 IDH1KD tx = toxicity to HT-1080 IDH1 knockdown cells (counter line); actives 2% (n = 360,000); HT-1080 IDH1 knockdown viability, ATP luminescence, 48 h; Potency, µM (doses to about 46.1 µM), without a hit: top-dose activity, negative = toxicity, usual class: cytotoxic;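 note: potency is the fitted concentration of half-maximal effect; 0% = DMSO wells and -100% = cell-free medium wells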
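Viability of IDH1-knockdown HT-1080 fibrosarcoma cells was assessed by CellTiter-Glo after 48 h at 37 °C with titrated compound; concentration-effect curves were classified by fit quality and response size.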
Active calls of the source: *; ? = inconclusive; . = not tested or not shown; [ ] = dose if it differs, or a comment. A selection: hits, their analogues and other compounds. The true share with any hit is near 19%. Unless noted, calls come from the whole dose curve; as a rule, active = well fitted curve in the direction sought with a large enough effect; inconclusive = small, poorly fitted or top-dose-only effect, or another doubt; inactive = no such curve, though single readings can be large; an effect the other way counts as inactive or inconclusive. Unless noted, % is set by controls: 0 for no effect and ±100 for the full control effect.

SMILES | DT40 TDP1 CPT | IL-1B inflam inh | TDP1 cell noCPT | HT1080NT lethal | HT1080 IDH1KD tx
O=C(NCc1ccccc1)c1ccc(-c2ccc(F)c(F)c2)c2ccoc12 | ? | -72* | ? | ? | -6%
O=C(NN=Cc1c[nH]c2ccccc12)NN=Cc1c[nH]c2ccccc12 | -12% | -24 | ? | -16% | -18%
Cc1ccc(/C=C/c2onc(C)c2S(=O)(=O)N2CCC(C(=O)N3CCN(c4cccc(C)c4)C(C)C3)CC2)cc1 (stereo unspecified) | 21µM* | . | 12µM* | . | .
CCc1nc2c(OCc3cccc(Cl)c3)cccn2c1N(C)C(=O)c1ccncc1 | ? | 12 | ? | 13% | -11%
COc1ccc(Cl)cc1NC(=O)CN(C)C(=O)c1ccc2c(c1)CC(c1ccccc1)OC2=O (stereo unspecified) | 15µM* | -3 | 16µM* | 0% | -3%
Cc1cccc2c(C(=O)N3CCN(c4ccccn4)CC3)cc(-c3cccc(Br)c3)nc12 | ? | -12 | -24% | -4% | ?
Cc1ccc(C)c(Cn2c(=O)n(CCCCC(=O)NCc3ccccc3Cl)c(=O)c3ccccc32)c1 | 7.3µM* | . | 7.3µM* | . | .
Cc1ccc(NC(=O)Nc2ccc3nc(N4CCN(C)CC4)cc(C)c3c2)cc1C | 12µM* | . | 4.6µM* | . | .
Nc1nc(SCc2ccccc2)cc(SCc2ccccc2)n1 | 1% | -23 | -23% | -6% | -13%
CCn1nnnc1NCc1ccc(OCc2ccc(F)cc2Cl)c(OC)c1 | ? | -58* | ? | -7% | -14%
CCc1nc2ccc(C(=O)NCCC(C)C)cn2c1N(C)Cc1nccs1 | ? | -21 | ? | 3% | 0%
Cc1ccc(NC(=O)CSc2nc3ccccc3c3nc4ccccc4n23)cc1 | 0.65µM* | 44 | 0.58µM* | 0.4µM* | 0.28µM*
COc1cccc(NC(=O)Cn2nnc(-c3ccccc3N)n2)c1 | -18% | 10 | -19% | -8% | 1%[9.24 µM]
COC(=O)CCN1CCC(c2cc(-c3cccc(C(F)(F)F)c3)n[nH]2)CC1 | -7% | 4 | -23% | -3% | 17%
COc1cccc(CN2CCCC(c3nc(C)ncc3-c3ccc(F)cc3)C2)c1OC (stereo unspecified) | ? | . | 21µM* | . | .
CC(=O)[C@H]1CC[C@H]2[C@@H]3CCC4=CC(=O)CC[C@]4(C)[C@H]3[C@H](O)C[C@]12C | ? | -7 | 16µM* | 33% | 9%
Cc1nc(-n2nnc3cc(C)c(C)cc32)c2c3c(sc2n1)CCCC3 | ? | 25 | -27% | 1% | 4%
O=C(CSc1nnnn1-c1ccccc1)NC(=O)Cc1ccccc1 | 1% | 8 | 6% | 3%[9.24 µM] | 0%
Cc1cccc(COCC(Cc2ccccc2)N2CCN(C(=O)c3cccc(Cl)c3)CCC2=O)c1 (stereo unspecified) | 26µM* | -61* | 18µM* | -13% | -20%
O=C(Nc1ccccc1)N1CCC2(CC1)CCN(C(=O)c1ccncc1)CC2 | 5% | . | -3% | . | .
CC(NNC(=S)N1CCCCCC1)c1ccc2ccccc2n1 (stereo unspecified) | 0.0082µM* | 85 | 0.0082µM* | 23µM* | ?
O=C(Nc1ccn([C@H]2CC[C@@H](CO)O2)c(=O)n1)c1ccccc1 | -1% | 0 | -11% | 4% | 3%
Cc1ccc(-c2nn3c(C)nnc3s2)cc1NC(=O)c1ccc(-c2cccc(Cl)c2)o1 | 23µM* | 104 | 18µM* | ? | ?
S=C(NCCc1ccccc1)N/N=C/c1cccs1 | ? | 17 | ? | 0% | -6%
Nc1ncnc2c(C3OC(CO)C(O)C3O)scc12 (stereo unspecified) | 0.012µM* | -116* | 0.016µM* | 0.26µM* | 0.037µM*
CCCOc1ccc(F)cc1-c1cc(C(=O)NCc2ccccc2OC)[nH]n1 | ? | -19 | ? | -20% | 0%
CCOC(=O)NC(=S)Nc1c(C)n(C)n(-c2ccccc2)c1=O | 5% | -2 | -11% | 3% | 8%
